GLP1R ag – qHTS of GLP-1 Receptor Agonists; HEK293 GLP-1R CRE-luciferase, luminescence, 4-6 h; cells express a hypersensitive GLP-1R form; Potency, µM (titrated, usually from 45.6 µM), without a hit: top-dose activation, most hits filed as activators; actives 0.007% (n = 380,000); AID 624172, 2012; note: % of control where 0% means no effect
Target sequence (P43220 whole entry, looked up): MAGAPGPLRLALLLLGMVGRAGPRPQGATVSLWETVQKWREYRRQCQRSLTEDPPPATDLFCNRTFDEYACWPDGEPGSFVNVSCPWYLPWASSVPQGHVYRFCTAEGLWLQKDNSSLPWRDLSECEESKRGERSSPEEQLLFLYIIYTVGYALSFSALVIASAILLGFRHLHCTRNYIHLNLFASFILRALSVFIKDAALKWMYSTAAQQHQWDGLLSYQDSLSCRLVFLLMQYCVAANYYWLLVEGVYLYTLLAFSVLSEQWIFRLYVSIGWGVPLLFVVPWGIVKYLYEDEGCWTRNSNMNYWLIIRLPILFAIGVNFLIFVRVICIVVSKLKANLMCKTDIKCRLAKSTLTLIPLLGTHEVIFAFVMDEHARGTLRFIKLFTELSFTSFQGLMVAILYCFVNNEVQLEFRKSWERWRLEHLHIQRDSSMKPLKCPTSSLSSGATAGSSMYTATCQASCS
GLP1R cytotox – qHTS of GLP-1 Receptor Inverse Agonists: Cytotox Screen; HEK293 cAMP-luciferase reporter cells, luminescence, 24 h; Potency, µM (series often up to 38.3 µM), inactives show at the highest dose activity change, negative = inhibition, actives largely listed as inhibitors; actives 0.13% (n = 410,000); AID 624418, 2012;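 note: loss of luciferase light is scored as toxicity; % is set by controls: 0 for no effect and ±100 for the full control effect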
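1536-well qHTS counterscreen of the MLSMR; 200 cells/uL, 12 h pre-incubation, 23 nL cpd, 24 h at 37 deg C 5% CO2, luciferase detection reagent, 12 min RT, luminescence. Inhibition = undesired.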
GLP-1R inv ag – qHTS of GLP-1 Receptor Inverse Agonists (Inhibition Mode). Glucagon-like peptide 1 receptor (Homo sapiens), P43220. HEK293 GLP-1R CRE-luciferase, luminescence, 24 h; GLP-1R form is constitutively active. Potency, µM (highest dose often 38.3 µM), inactives show at the top dose activity change, negative = inhibition, most hits filed as inhibitors. actives 1.6% (n = 410,000); note: % is set by controls: 0 for no effect and ±100 for the full control effect; nearly all actives have a fitted effect of over 55% in size
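Constitutively active GLP-1R drives a cAMP-responsive luciferase in stably transfected HEK293 cells; test compounds are added after overnight (12 h) attachment and left 24 hr, and signal loss in luminescence marks inhibition.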
VP16 counter – VP16 counterscreen qHTS for inhibitors of ROR gamma transcriptional activity | actives 3.5% (n = 310,000) | Drosophila S2 Gal4-VP16 UAS-luciferase, luminescence, 20 h | Potency, µM (titrated, usually from 53.6 µM), inactives show at the top dose activity, negative = inhibition, actives largely listed as inhibitors;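 note: Gal4-VP16 expression switched on by copper sulfate through the metallothionein promoter; % is set by controls: 0 for no effect and ±100 for the full control effect; nearly all actives have a fitted effect of over 50% in size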
RORgamma inh – qHTS for inhibitors of ROR gamma transcriptional activity. Nuclear receptor ROR-gamma (Mus musculus), P51450. Drosophila S2 Gal4-RORgamma UAS-luciferase reporter, 20 h. Potency, µM (series often up to 53.6 µM), for the others: at the highest dose activity change, negative = inhibition, actives largely listed as inhibitors. actives 5.4% (n = 310,000). AID 2551, 2010; note: % is set by controls: 0 for no effect and ±100 for the full control effect; nearly all actives have a fitted effect of over 60% in size
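A Gal4/UAS one-hybrid system in insect cells: metallothionein-promoter Gal4–ROR gamma fusion plus Photinus luciferase reporter. Copper sulfate 700 uM final, 20 hr ambient incubation, luminescent detection after 10 min with reagent.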
An asterisk follows results filed as active; u = inconclusive; x = not tested or not shown; [ ] = another dose, or the depositor's remark. Hits are enriched below; roughly 5.9% of the tested compounds scored in any of these assays. Calls come from the whole dose curve; as a rule, active = well fitted curve in the direction sought with a large enough effect; inconclusive = small, poorly fitted or top-dose-only effect, or another doubt; inactive = no such curve, though single readings can be large; an effect the other way counts as inactive or inconclusive. Potency is the fitted concentration of half-maximal effect.

SMILES | GLP1R ag | GLP1R cytotox | GLP-1R inv ag | VP16 counter | RORgamma inh
Cc1nn2c(=O)cc(COC(=O)c3ccc(NC(=O)c4cccc(Br)c4)cc3)nc2s1 | x | -13.8% | -1.3% | x | x
CCOc1ccccc1-c1nnc2n1N=C(c1ccc(OC)cc1)CS2 | x | x | x | -2.9% | u
CCCCOC(=O)c1ccc(Nc2ncnc3c2cnn3-c2cccc(C)c2)cc1 | x | 0.2% | 12.6% | x | x
COc1ccc(-n2c(CCC(=O)O)ccc2-c2ccccc2)c(OC)c1 | x | 0.4% | u | x | x
Cc1ccccc1Cn1c(C)nc2ccccc21 | -3.9% | 0.8% | u | 3.55µM* | u
Oc1ccc(Cl)cc1-c1cc(-c2ccccc2)n[nH]1 | -4.0% | 1.2% | u | 4.47µM* | 1.41µM*
CCOc1ccc(/C=N/n2c(C)nc3ccccc3c2=O)cc1 | -4.3% | u | 12.7% | -6.5% | 32.3%
O=C(Nc1ccn(CCCN2CCN(c3ccccc3)CC2)c(=O)n1)OCc1ccccc1 | 6.3% | -2.9% | 4.5% | x | x
CSc1ccc(/C=C/C(=O)c2ccc(O)cc2)cc1 | 4.2% | -1.0% | u | 1.12µM* | 0.501µM*
COC(=O)c1c(N)sc(C(=O)NCCc2ccccc2)c1C | -4.5% | -9.2% | u | 4.47µM* | 2.51µM*
O=C(Cc1c[nH]c2ccccc12)N/N=C/c1ccccc1O | -5.3% | -3.7% | u | 10µM* | 2.24µM*
CC(C)(C)NC(=O)C(=O)NNC(=O)c1ccc(C(C)(C)C)cc1 | -17.9% | -25.6% | u | u | 8.91µM*
O=C(/C=C/c1ccccc1)Nc1nnc(-c2ccco2)o1 | -13.2% | 8.3%[0.307 µM] | 10.2%[0.307 µM] | 5.01µM* | 2.24µM*
NC(=S)N/N=C/c1ccccc1OC(=O)c1cc2ccccc2oc1=O | -2.9% | u | u | 7.08µM* | 7.08µM*
CCCCn1c(SCC(N)=O)nc2c(sc3ccccc32)c1=O | 2.1% | -16.4% | -1.2% | 5.9% | 3.3%
Cc1cccc(C(C)C)c1NC(=O)CN(C)Cc1cccc(F)c1 | -5.2% | 3.6% | u | 1.0% | 13.0%
CCOC(=O)c1sc(NC(=S)NC(=O)C23CC4CC(CC(C4)C2)C3)cc1C | -0.1% | 22.4% | -2.9% | 10µM* | 6.31µM*
CO[C@H]1OC2O[C@@]3(C)CC[C@H]4[C@H](C)CC[C@@H]([C@H]1C)[C@@]24OO3 (stereo not given in full) | -7.6% | x | x | -1.1% | -10.7%[10 µM]
COc1ccc(C(=O)NC(=S)Nc2ccc(CN3CCOCC3)cc2)cc1Br | -8.3% | u | 12.6µM* | 17.8µM* | 7.08µM*
COC(=O)/C=C1\S/C(=N/N=C/c2ccccc2)NC1=O | -4.1% | 8.7% | 7.0% | u | u
C=C(C(=O)c1ccccc1)C(C(=C)C(=O)c1ccccc1)c1ccc(OC)cc1 | -4.3% | -17.3% | u | -7.8% | 25.6%
Cc1ccc(C)c(OCc2cc(C(=O)NC3CCN(Cc4ccccc4)CC3)no2)c1 | -1.2% | 0.0% | 2.24µM* | -23.5% | 22.5%
O=C(COCC(=O)Nc1cccc(C(F)(F)F)c1)Nc1cccc(C(F)(F)F)c1 | 0.3% | -10.7% | u | u | 22.4µM*
O=C(c1ccco1)N1CCN(C/C=C/c2ccccc2)CC1 | 5.6% | 23.4% | 9.5% | -4.0% | 17.4%
COc1cccc(C2CC(=O)Nc3c2c(=O)[nH]c2nc4ccccc4n32)c1 (stereo not given) | 0.6% | 1.3% | 0.7% | x | x
SMILES | GLP1R ag | GLP1R cytotox | GLP-1R inv ag | VP16 counter | RORgamma inh
O=C(c1nn(Cc2ccccc2)c(=O)c2ccccc12)N1CCN(C/C=C/c2ccccc2)CC1 | 15.0% | -17.9% | 7.94µM* | -0.7% | 34.1%
O=C1CC(N2CCN(c3ccccn3)CC2)C(=O)N1c1ccc(F)cc1 (stereo not given) | 0.6% | 4.0% | 0.4% | 7.6% | -9.3%
O=c1c(CCc2ccccc2)nc2cnc(N3CCNCC3)nc2n1Cc1ccc(F)cc1 | x | x | x | u | 4.47µM*
CC1CCC2C(=O)N3C(CCC(C)[C@H]3c3ccccc3Br)C(=O)N2C1c1ccccc1Br (stereo not given in full) | x | x | x | -5.6%[10 µM] | 0.5%[10 µM]
Nc1ccc(-c2nc3cc(N)ccc3s2)cc1 | -20.9% | 18.6% | u | u | 7.94µM*
Cc1cc(C)c(OCC(=O)Nc2nnc(-c3ccco3)o2)c(C)c1 | -0.5% | 15.9% | 6.3% | u | 12.6µM*
Cc1nn2c(=O)cc(COC(=O)c3cccc(NC(=O)c4cccs4)c3)nc2s1 | x | -22.3% | u | x | x
COC(=O)C1=C(CN2CCc3ccccc32)NC(=O)NC1c1cc(C)ccc1C (stereo not given) | -12.0% | -23.6% | 8.91µM* | 2.1% | 0.5%
COCC(=O)O | x | x | x | 8.5% | 3.8%
O=C(N/N=C/c1c[nH]c2ccccc12)c1cc(Br)ccc1O | -2.2% | -13.5% | u | 7.94µM* | 5.62µM*
CCS(=O)(=O)c1ncc(N(Cc2ccco2)Cc2sccc2C)c(C(=O)Nc2ccc(C)cc2C)n1 | x | -0.4% | 5.1% | x | x
CCOc1ccc(-c2cn3c(n2)sc2cc(C(=O)NCCc4ccc(OC)cc4OC)ccc23)cc1 | x | -0.8% | -4.6% | x | x
COc1ccccc1C(=O)NCC(=O)N/N=C/c1cc(Br)ccc1OC(=O)/C=C\c1ccco1 | -0.8% | -9.7% | -29.7% | 7.08µM* | 3.55µM*
Cc1c(/C=N/NC(=O)c2cc(Br)ccc2O)c(=O)n(C)c(=O)n1C | 12.1% | 0.8% | 1.8% | 10.4% | -11.5%
CC(C)Oc1cccc(C(=O)NC(=S)N2CCN(c3ccc(C(F)(F)F)cc3[N+](=O)[O-])CC2)c1 | -19.8% | -33.8% | u | 1.12µM* | 0.447µM*
Cc1ccc(OC(F)F)c(NC(=O)Nc2cccc(C(F)(F)F)c2)c1 | -17.0% | u | u | 6.31µM* | 5.01µM*
O=C(COC(=O)c1cc([N+](=O)[O-])ccc1N1CCOCC1)NCc1ccc(Cl)cc1Cl | 6.8% | -24.7% | 11.2µM* | -5.2% | 27.9%
CC[C@@](N)(C(=O)O)c1ccc(C(=O)O)cc1 | x | x | x | 5.0% | 1.2%
COC(=O)CSc1nnc([C@H](CC(C)C)NC(=O)OC(C)(C)C)o1 | 11.5% | 2.4% | -1.3% | -1.9% | -8.1%
COc1ccc2nc(N)sc2c1 | 3.1% | -1.5% | 61.1% | 7.0% | -4.6%
CN(C)c1ccc(C(=O)/C=C/c2ccccc2)cc1 | 17.2% | -8.4% | 59.2% | u | 11.2µM*
